Records with an inconclusive call do not appear. The source made the active and inactive calls. Calls follow the shape of the dose curve; as a rule, active = well fitted curve in the direction sought with a large enough effect; inconclusive = small, poorly fitted or top-dose-only effect, or another doubt; inactive = no such curve, though single readings can be large; an effect the other way counts as inactive or inconclusive.
Tests used:
[1] = qHTS of pediatric cancer cell lines to identify multiple opportunities for drug repurposing: Primary screen for control Hh wild type fibroblast cells (AID 1347106); conditions: Hh wild-type fibroblast viability, CellTiter-Glo luminescence, 48 h; series mostly up to 46 µM; also: nearly all actives have a fitted effect of over 55% in size; also: potency is read from the fitted curve at half-maximal effect
In short: (§1)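 Viability after 48 h compound treatment at 37C, 500-1,000 cells/well, read as ATP luminescence with CellTiter-Glo. Primary screens used 11-point (MIPE, 0.78 nM-46 µM) or 8-point (NPC, 0.59 nM-46 µM) final concentrations; follow-up screens used 11-point dilutions.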

[2] = qHTS of pediatric cancer cell lines to identify multiple opportunities for drug repurposing: Primary screen for Rh30 cells (AID 1347107); conditions: Rh30 rhabdomyosarcoma viability, CellTiter-Glo luminescence, 48 h; series mostly up to 46 µM; also: nearly all actives have a fitted effect of over 75% in size
In short: as §1

[3] = qHTS of pediatric cancer cell lines to identify multiple opportunities for drug repurposing: Confirmatory screen for NB1643 cells (AID 1347109); conditions: NB1643 neuroblastoma cell viability; series mostly up to 45.9 µM; also: nearly all actives have a fitted effect of over 45% in size; also: potency is read from the fitted curve at half-maximal effect
In short: as §1

[4] = qHTS of pediatric cancer cell lines to identify multiple opportunities for drug repurposing: Confirmatory screen for A673 cells (AID 1347110); conditions: A673 Ewing sarcoma cell viability; series mostly up to 45.9 µM; also: nearly all actives have a fitted effect of over 65% in size; also: potency is read from the fitted curve at half-maximal effect
In short: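 Cells plated at 500-1,000/well were treated five hours later with multi-point dilutions up to 46 µM final. After two days, CellTiter-Glo was added and luminescence read.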

[5] = qHTS of pediatric cancer cell lines to identify multiple opportunities for drug repurposing: Confirmatory screen for SK-N-MC cells (AID 1347111); conditions: SK-N-MC cell viability; series mostly up to 45.9 µM;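 also: cells exposed to compound for 48 h before the readout; nearly all actives have a fitted effect of over 70% in size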; also: potency is read from the fitted curve at half-maximal effect
In short: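 SK-N-MC cells at 500-1,000 cells/well in growth media were pre-incubated 5 h, then exposed to compounds at 11-point dilutions for 48 h at 37 degrees C, 5% CO2. Viability was read as CellTiter-Glo luminescence.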

[6] = qHTS of pediatric cancer cell lines to identify multiple opportunities for drug repurposing: Confirmatory screen for LAN-5 cells (AID 1347113); conditions: LAN-5 neuroblastoma cell viability; series mostly up to 45.9 µM; also: nearly all actives have a fitted effect of over 65% in size
In short: as §1

[7] = qHTS of pediatric cancer cell lines to identify multiple opportunities for drug repurposing: Confirmatory screen for DAOY cells (AID 1347114); conditions: DAOY medulloblastoma cells viability, cytotoxicity qHTS; series mostly up to 45.9 µM; also: nearly all actives have a fitted effect of over 65% in size
In short: (§2)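 Viability measured as metabolically active cells via CellTiter-Glo luminescence following 48 hours of compound exposure, 11-point dilutions in confirmatory testing. 500-1,000 cells/well plated 5 hours before dosing; controls were DMSO and 2.3 µM bortezomib.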

[8] = qHTS of pediatric cancer cell lines to identify multiple opportunities for drug repurposing: Confirmatory screen for NB-EBc1 cells (AID 1347115); conditions: NB-EBc1 neuroblastoma cells, viability (cytotoxicity); series mostly up to 45.9 µM; also: nearly all actives have a fitted effect of over 45% in size
In short: as §1

[9] = qHTS of pediatric cancer cell lines to identify multiple opportunities for drug repurposing: Confirmatory screen for SJ-GBM2 cells (AID 1347116); conditions: SJ-GBM2 glioblastoma cells, viability; series mostly up to 45.9 µM; also: nearly all actives have a fitted effect of over 60% in size; also: potency is read from the fitted curve at half-maximal effect
In short: as §2

[10] = qHTS of pediatric cancer cell lines to identify multiple opportunities for drug repurposing: Primary screen for Rh41 cells (AID 1347108); conditions: Rh41 rhabdomyosarcoma viability, CellTiter-Glo luminescence, 48 h; series mostly up to 46 µM; also: nearly all actives have a fitted effect of over 70% in size; also: potency is read from the fitted curve at half-maximal effect
In short: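 Readout: CellTiter-Glo luminescence, 48 h treatment. Controls DMSO (neutral) and bortezomib 2.3 µM final (positive). Potency and efficacy taken from primary-screen concentration-response curves.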

Measured: Potency

CC(C)NCC(O)c1ccc(NS(C)(=O)=O)cc1 (stereo not given)
not listed: [10]
inactive: all other assays above

COc1cc2nc(N3CCCN(C)CC3)nc(NC3CCN(Cc4ccccc4)CC3)c2cc1OC
active: [1] 16.6 µM | [10] 18.7 µM | [3] 20.8 µM | [4] 7.37 µM | [5] 3.69 µM | [9] 0.928 µM
inactive: [7] | [8]

CC1CC2C3CCC4=CC(=O)C=C[C@]4(C)[C@@]3(F)[C@@H](O)C[C@]2(C)[C@@]1(O)C(=O)CO (stereo not given in full)
active: [4] 2.93 µM
not listed: [2] | [3] | [10]
inactive: all other assays above

COc1cc2c(Nc3ccc(Br)cc3F)ncnc2cc1OCC1CCN(C)CC1
not listed: [4] | [7] | [10]
inactive: all other assays above

CS(=O)(=O)c1ccc([C@@H](O)[C@@H](CO)NC(=O)C(Cl)Cl)cc1
not listed: [3] | [5]
inactive: all other assays above

CNNCc1ccc(C(=O)NC(C)C)cc1
active: [4] 10.4 µM
not listed: [3] | [5]
inactive: all other assays above

Nc1nc(N)nc(-c2cc(Cl)ccc2Cl)n1
inactive: [1] | [2] | [10] | [7]
active: [4] 26.9 µM | [5] 1.17 µM

S=P(N1CC1)(N1CC1)N1CC1
inactive: [1] | [2] | [10] | [7] | [9]
active: [4] 0.928 µM | [5] 3.69 µM

Reference: PubChem BioAssay (NCATS)
